Experimental data as given in PubChem BioAssay AID2155 (National Center for Advancing Translational Sciences (NCATS), 2009).
The source made the active and inactive calls. Calls come from the whole dose curve.

The compounds below were run against Polyunsaturated fatty acid lipoxygenase ALOX15 (Homo sapiens) (UniProt P16050) (assay: Cuvette-Based Assay fo Inhibitors of 15-hLO-1 (15-human lipoxygenase 1): Series 1 - Round 1). Conditions: purified 15-hLO-1, cuvette UV 234 nm product formation.
Source text: Assay Provider: Holman, T.R., University of California, Santa Cruz Screening Center PI: Austin, Christopher P. Screening Center: NIH Chemical Genomics Center Human lipoxygenase 15hLO-1 is a member of the closely related lipoxygenase family of enzymes which catalyze the site-specific oxidation of arachidonic acid to various hormone precursor molecules and as such is a candidate for drug development in a variety of disease areas, such as cancer and inflammation. The enzyme activity of 15hLO-1 was determined by a direct measurement of product formation by monitoring the absorbance at 234 nm in a 2 mL cuvette. IC50 values of inhibitors were obtained by measuring the enzymatic rate at a variety of concentrations (Carroll et al, Segraves et al). A purified preparation of human 15hLO-1 was supplied by Professor Ted Holman, University of California, Santa Cruz. This assay is includes some confirmation and follow-up compounds for related primary screening assay AID 887. The follow-up compounds focus on analogues of current lead 15hLO-1 inhibitor series.
For control experiments, 2 mL of substrate buffer (7 uM arachidonic acid / 25 mM HEPES / 0.01% (v/v) Triton X-100, pH 7.5) was aliquoted in a cuvette with a magnetic stir bar. After equilibrium was ensured, an aliquot of inhibitor solvent was added (DMSO or MeOH), and equilibrium was once again assured. The reaction was started by adding enzyme to the cuvette and the reaction was followed until completed. The inhibition experiments were performed as above, except the actual inhibitory compound was added instead of vehicle. To achieve an IC50, typically 5 concentrations of the inhibitor were studied. If the inhibitor concentration was constant, then five different reaction volumes were used. Step \ Parameter \ Value \ Description 1; UV-Vis; 234 nm; Equilibration 2; Reagent; 2 mL; Substrate buffer 3; UV-Vis; 234 nm; Equilibration 4; Reagent; varies; Compound 5; UV-Vis; 234 nm; Equilibration 6; Reagent; 50-200 nM; Enzyme 15hLO-1 7; UV-Vis; 234 nm; Enzymatic reaction Step \ Notes 1. Blank cuvette to air. 2. 7 uM AA, 25 mM HEPES, 0.01% Triton X-100, pH 7.5. 3. No change in absorbance ensured. 4. Compound vehicle or compound in various concentrations depending on potency. 5. No change in absorbance ensured. 6. Enzyme concentration to achieve reaction rate between 0.02 and 0.04 AU/s. 7. Enzymatic reaction visualized until completion.

Chain of Polyunsaturated fatty acid lipoxygenase ALOX15 (Homo sapiens) (P16050 whole entry, looked up): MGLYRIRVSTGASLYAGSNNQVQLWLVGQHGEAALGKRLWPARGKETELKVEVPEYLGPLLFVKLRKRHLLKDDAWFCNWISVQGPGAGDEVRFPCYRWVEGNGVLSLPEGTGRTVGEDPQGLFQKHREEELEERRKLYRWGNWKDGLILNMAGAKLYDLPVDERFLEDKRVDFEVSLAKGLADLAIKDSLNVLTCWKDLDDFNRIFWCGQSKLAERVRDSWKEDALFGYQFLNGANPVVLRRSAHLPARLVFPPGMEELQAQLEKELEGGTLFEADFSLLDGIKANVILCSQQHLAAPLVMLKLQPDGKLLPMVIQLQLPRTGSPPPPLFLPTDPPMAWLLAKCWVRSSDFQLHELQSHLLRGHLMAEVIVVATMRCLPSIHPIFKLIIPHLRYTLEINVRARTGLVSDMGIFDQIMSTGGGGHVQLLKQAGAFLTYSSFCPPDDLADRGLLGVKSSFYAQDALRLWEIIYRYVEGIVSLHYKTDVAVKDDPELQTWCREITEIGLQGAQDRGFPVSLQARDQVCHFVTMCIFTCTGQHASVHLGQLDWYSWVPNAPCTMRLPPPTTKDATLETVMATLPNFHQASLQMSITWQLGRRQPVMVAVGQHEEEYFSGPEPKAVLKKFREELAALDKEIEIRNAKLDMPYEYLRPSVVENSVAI

Potency, active:
O=C(OCC#CCSc1nnc(-c2cccc3ccccc23)o1)c1ccc(Cl)cc1 18 nM, COc1ccc(C(=O)OCC#CCSc2nnc(-c3cccc4ccccc34)o2)cc1 22 nM, O=C(OCC#CCSc1nnc(-c2cccc3ccccc23)s1)c1cccs1 25000 nM, CC(C)Nc1oc(-c2cccc3ccccc23)nc1C#N 190 nM, O=C(OCC#CCNc1nnc(-c2cccc3ccccc23)o1)c1cccs1 1000 nM, O=C(OCC#CCSc1nnc(-c2cccc3ccccc23)o1)c1cnc[nH]1 1000 nM, OCC#CCSc1nnc(-c2cccc3ccccc23)o1 1000 nM, O=C(NCC#CCSc1nnc(-c2cccc3ccccc23)o1)c1cccs1 1000 nM, C=CCNc1nnc(-c2cccc3ccccc23)o1 1000 nM, O=C(OCC#CCSc1nnc(-c2cccc3ccccc23)o1)c1ccc(Br)cc1 16 nM, N#Cc1nc(-c2cccc3ccccc23)oc1NCC#CCOC(=O)c1cccs1 25000 nM
